Measurements taken from PubChem BioAssay (Tox21).
Records with an inconclusive call do not appear. Active and inactive are the calls of the source. Unless noted, calls come from the whole dose curve.

Experiments:
[1] = molecular target: Peroxisome proliferator-activated receptor delta (Homo sapiens) (UniProt Q03181); test: qHTS assay to identify small molecule agonists of the peroxisome proliferator-activated receptor delta (PPARd) signaling pathway (AID 743212); note: % is set by controls: 0 for no effect and ±100 for the full control effect
Peroxisome proliferator-activated receptor delta (Homo sapiens), sequence (Q03181 whole entry, looked up): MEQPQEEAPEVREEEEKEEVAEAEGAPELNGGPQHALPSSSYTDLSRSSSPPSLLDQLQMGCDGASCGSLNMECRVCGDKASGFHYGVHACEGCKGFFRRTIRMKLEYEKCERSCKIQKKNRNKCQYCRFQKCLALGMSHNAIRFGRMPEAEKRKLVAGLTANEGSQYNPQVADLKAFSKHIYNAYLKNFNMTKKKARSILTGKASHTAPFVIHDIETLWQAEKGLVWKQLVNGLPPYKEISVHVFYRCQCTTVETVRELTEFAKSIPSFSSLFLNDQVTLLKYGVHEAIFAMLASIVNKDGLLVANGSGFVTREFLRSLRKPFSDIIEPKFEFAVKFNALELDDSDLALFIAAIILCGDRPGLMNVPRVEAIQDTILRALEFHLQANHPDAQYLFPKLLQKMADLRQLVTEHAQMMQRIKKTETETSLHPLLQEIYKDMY
Method in brief: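 HEK293H PPARd-bla cells; 5 h preincubation 37 C/5% CO2; compound (DMSO) 37 C; LiveBLAzer B/G FRET substrate 2 h RT; fluorescence intensity.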

[2] = molecular target: Bile acid receptor (Homo sapiens) (UniProt Q96RI1); test: qHTS assay to identify small molecule antagonists of the farnesoid-X-receptor (FXR) signaling pathway (AID 743217; active = well fitted inhibition curve with a large enough effect in the signal ratio in the repeat runs, not every such curve was filed as active; the % refers to the signal ratio; note: % is set by controls: 0 for no effect and ±100 for the full control effect)
Bile acid receptor (Homo sapiens), sequence (Q96RI1 whole entry, looked up): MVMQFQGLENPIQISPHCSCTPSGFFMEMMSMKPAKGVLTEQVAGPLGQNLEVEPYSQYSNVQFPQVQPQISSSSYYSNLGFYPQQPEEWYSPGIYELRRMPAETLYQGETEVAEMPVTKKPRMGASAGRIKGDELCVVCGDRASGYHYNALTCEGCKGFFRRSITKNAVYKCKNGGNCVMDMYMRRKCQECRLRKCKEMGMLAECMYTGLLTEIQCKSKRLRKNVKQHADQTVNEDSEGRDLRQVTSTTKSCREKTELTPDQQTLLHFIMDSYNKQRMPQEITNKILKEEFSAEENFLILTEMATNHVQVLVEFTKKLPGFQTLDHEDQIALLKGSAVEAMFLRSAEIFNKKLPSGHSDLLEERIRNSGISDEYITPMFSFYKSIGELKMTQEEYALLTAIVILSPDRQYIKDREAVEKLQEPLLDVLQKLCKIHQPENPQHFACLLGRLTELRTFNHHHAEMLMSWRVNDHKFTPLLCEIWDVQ
Method in brief: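 Beta-lactamase reporter under UAS control in HEK 293T cells; compound exposure 16 h at 37 °C in the presence of chenodeoxycholic acid (50 uM final); signal from B/G FRET substrate after 2 h at room temperature.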

[3] = qHTS assay to identify small molecule agonists of the farnesoid-X-receptor (FXR) signaling pathway - cell viability counter screen (AID 743218; active = well fitted curve in the direction sought with a large enough effect in the repeat runs; an effect the other way counts as inactive or inconclusive; note: % is set by controls: 0 for no effect and ±100 for the full control effect; nearly all actives have a fitted effect of over 45% in size)
Method in brief: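 In GeneBLAzer FXR-UAS-bla HEK 293T cells, compounds act for 16 h at 37 C. Cell viability is then scored in the reporter wells by CellTiter-Glo, 30 min at RT, luminescence.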

[4] = molecular target: Bile acid receptor (Homo sapiens) (UniProt Q96RI1); test: qHTS assay to identify small molecule agonists of the farnesoid-X-receptor (FXR) signaling pathway (AID 743220; active = well fitted activation curve with a large enough effect in the signal ratio in the repeat runs, not every such curve was filed as active; the % refers to the signal ratio; note: % is set by controls: 0 for no effect and ±100 for the full control effect)
Method in brief: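 Beta-lactamase reporter under UAS control in GeneBLAzer FXR HEK 293T cells (5000/well) measured with LiveBLAzer FRET substrate after 2 h at room temperature. Compound exposure lasted 16 h at 37C.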

[5] = qHTS assay to identify small molecule antagonists of the farnesoid-X-receptor (FXR) signaling pathway - cell viability counter screen (AID 743221; active = well fitted cell-killing curve with a large enough effect in the repeat runs, not every such curve was filed as active; note: % is set by controls: 0 for no effect and ±100 for the full control effect; nearly all actives have a fitted effect of over 50% in size)
Method in brief: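 HEK 293T FXR-bla cells, 5 h pre-incubation; compound + CDCA 50 uM final, 16 h, 37 C; beta-lactamase FRET read first, then CellTiter-Glo luminescence, 30 min RT.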

[6] = molecular target: Vitamin D3 receptor (Homo sapiens) (UniProt P11473); test: qHTS assay to identify small molecule agonists of the vitamin D receptor (VDR) signaling pathway (AID 743222); note: % is set by controls: 0 for no effect and ±100 for the full control effect
Vitamin D3 receptor (Homo sapiens), sequence (P11473 whole entry, looked up): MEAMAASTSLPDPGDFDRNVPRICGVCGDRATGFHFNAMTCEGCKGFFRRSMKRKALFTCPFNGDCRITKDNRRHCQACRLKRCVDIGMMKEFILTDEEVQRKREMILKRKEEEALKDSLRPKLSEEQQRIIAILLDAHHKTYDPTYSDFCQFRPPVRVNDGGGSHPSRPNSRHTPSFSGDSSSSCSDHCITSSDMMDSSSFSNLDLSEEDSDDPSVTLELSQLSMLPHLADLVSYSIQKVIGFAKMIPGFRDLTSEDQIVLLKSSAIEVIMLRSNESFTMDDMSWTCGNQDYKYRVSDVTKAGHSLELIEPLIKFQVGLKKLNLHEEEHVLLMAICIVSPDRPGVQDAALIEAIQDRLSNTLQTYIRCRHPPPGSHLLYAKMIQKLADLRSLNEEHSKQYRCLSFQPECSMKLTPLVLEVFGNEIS
Method in brief: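 Agonist activity measured in VDR-bla reporter cells. Exposure 16 h, 37C, 5% CO2; detection by B/G FRET substrate, 2 h RT.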

[7] = qHTS assay to identify small molecule agonists of the vitamin D receptor (VDR) signaling pathway - cell viability counter screen (AID 743224; active = well fitted curve in the direction sought with a large enough effect in the repeat runs; an effect the other way counts as inactive or inconclusive; note: series mostly up to about 63 µM; % is set by controls: 0 for no effect and ±100 for the full control effect; nearly all actives have a fitted effect of over 50% in size)
Method in brief: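 VDR-bla cell line, quantitative HTS format; 16 h compound incubation (37C, 5% CO2); ATP-based CellTiter-Glo luminescence measured in the reporter assay wells.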

[8] = qHTS assay to identify small molecule antagonists of the vitamin D receptor (VDR) signaling pathway - cell viability counter screen (AID 743225; active = well fitted curve in the direction sought with a large enough effect in the repeat runs; an effect the other way counts as inactive or inconclusive; note: % is set by controls: 0 for no effect and ±100 for the full control effect; nearly all actives have a fitted effect of over 50% in size)
Method in brief: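 Viability counter screen run in the same wells as the beta-lactamase reporter assay: HEK 293T VDR-UAS-bla cells, 16 h compound exposure at 37C with 3 nM (final) 1-alpha,25-dihydroxyvitamin D3. CellTiter-Glo luminescence, 30 min, room temperature.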

[9] = qHTS assay to identify small molecule agonists of the NFkB signaling pathway - cell viability counter screen (AID 1159515); note: series mostly up to about 61 µM; % is set by controls: 0 for no effect and ±100 for the full control effect; nearly all actives have a fitted effect of over 55% in size
Method in brief: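 Viability in NFkB-bla ME-180 cells was measured by CellTiter-Glo luminescence, 30 min room temperature, in wells already treated 5 hr with compounds and read for reporter FRET.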

[10] = qHTS assay to identify small molecule agonists of the endoplasmic reticulum stress response signaling pathway (AID 1159516; active = well fitted activation curve with a large enough effect in the signal ratio in the repeat runs, not every such curve was filed as active; the % refers to the signal ratio; note: % is set by controls: 0 for no effect and ±100 for the full control effect)
Method in brief: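 ER stress element reporter (bla) in HeLa. 1,500 cells/well, overnight attachment; 5 hr compound; 2 hr RT substrate; dual-emission fluorescence.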

[11] = qHTS assay to identify small molecule agonists of the endoplasmic reticulum stress response signaling pathway - cell viability counter screen (AID 1159517);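 note: HeLa cells carrying an ER stress response element beta-lactamase reporter; series mostly up to about 61 µM; % is set by controls: 0 for no effect and ±100 for the full control effect; nearly all actives have a fitted effect of over 50% in size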
Method in brief: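 HeLa cells carrying an ESRE-driven beta-lactamase reporter receive compound for 5 hr at 37 C. Cell viability is then gauged with CellTiter-Glo by luminescence, 30 min at room temperature.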

[12] = molecular target: Nuclear receptor ROR-gamma (Homo sapiens) (UniProt P51449); test: qHTS assay to identify small molecule antagonists of the retinoid-related orphan receptor gamma (ROR-gamma) signaling pathway (AID 1159521; active = well fitted curve in the direction sought with a large enough effect in the repeat runs; an effect the other way counts as inactive or inconclusive)
Method in brief: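 Luminescence readout (ONE-Glo, 30 min RT) after 16 h doxycycline induction; loss of signal scored as antagonism. CHO cells with TET-inducible RORγ and RORE-LUC reporter; compounds added 2 h before 1 uM final doxycycline.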

[13] = qHTS assay to identify small molecule agonists of the AP-1 signaling pathway - cell viability counter screen (AID 1159525); note: nearly all actives have a fitted effect of over 55% in size
Method in brief: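 Luminescent ATP readout (Cell Titer Glo, 30 min RT), normalised to DMSO and tetra n-octyl ammonium bromide controls. Cells were ME-180 AP-1-bla in 0.5% dialyzed FBS Opti-MEM, with a 5 h, 37 °C compound exposure.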

[14] = qHTS assay to identify small molecule agonists of the AP-1 signaling pathway (AID 1159526); note: % is set by controls: 0 for no effect and ±100 for the full control effect
[15] = molecular target: Retinoic acid receptor RXR-alpha (Homo sapiens) (UniProt P19793); test: qHTS assay to identify small molecule agonists of the RXR signaling pathway (AID 1159527); note: % is set by controls: 0 for no effect and ±100 for the full control effect; nearly all actives have a fitted effect of over 35% in size
Retinoic acid receptor RXR-alpha (Homo sapiens), sequence (P19793 whole entry, looked up): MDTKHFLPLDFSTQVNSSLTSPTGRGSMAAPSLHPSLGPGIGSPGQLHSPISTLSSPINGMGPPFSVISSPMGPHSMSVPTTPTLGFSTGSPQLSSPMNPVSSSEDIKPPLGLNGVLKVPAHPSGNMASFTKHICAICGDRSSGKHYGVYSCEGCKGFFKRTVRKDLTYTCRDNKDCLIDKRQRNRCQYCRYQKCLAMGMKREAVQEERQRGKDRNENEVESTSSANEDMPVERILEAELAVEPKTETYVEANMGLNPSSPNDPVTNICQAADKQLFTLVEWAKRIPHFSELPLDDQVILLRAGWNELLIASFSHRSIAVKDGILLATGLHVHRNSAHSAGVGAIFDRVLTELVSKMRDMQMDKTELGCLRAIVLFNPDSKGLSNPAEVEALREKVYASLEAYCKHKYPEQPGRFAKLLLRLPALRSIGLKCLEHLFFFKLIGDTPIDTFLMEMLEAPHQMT
Method in brief: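 Agonist mode; 9-cis retinoic acid positive control. HEK 293T UAS-bla reporter cells, 2% charcoal-stripped FBS, 16 hr compound exposure at 37 C/5% CO2. LiveBLAzer B/G FRET substrate 2 hr RT; ex 405, em 460/530 nm.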

[16] = qHTS assay to identify small molecule agonists of the RXR signaling pathway - cell viability counter screen (AID 1159529; active = well fitted curve in the direction sought with a large enough effect in the repeat runs; an effect the other way counts as inactive or inconclusive)
Method in brief: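 Luminescence from CellTiter-Glo (30 min, RT) measured viability in the same wells as the beta-lactamase reporter readout. Cells: GeneBLAzer RXR-alpha HEK 293T, 2% charcoal-stripped FBS. Compound exposure 16 hr, 37 C.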

[17] = qHTS assay to identify small molecule antagonists of the peroxisome proliferator-activated receptor delta (PPARd) signaling pathway - cell viability counter screen (AID 743213; active = well fitted curve in the direction sought with a large enough effect in the repeat runs; an effect the other way counts as inactive or inconclusive)
Method in brief: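 Cytotoxicity counter screen: CellTiter-Glo luminescence read 30 min after addition, in the same wells as the reporter assay. There, PPARd UAS-bla HEK293H cells (3000/well) were treated 17 h at 37 C with compound and 300 nM L165041.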

[18] = molecular target: Peroxisome proliferator-activated receptor delta (Homo sapiens) (UniProt Q03181); test: qHTS assay to identify small molecule antagonists of the peroxisome proliferator-activated receptor delta (PPARd) signaling pathway (AID 743215; active = well fitted inhibition curve with a large enough effect in the signal ratio in the repeat runs, not every such curve was filed as active; the % refers to the signal ratio)
Method in brief: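 Antagonist-mode beta-lactamase reporter screen: HEK293H cells with UAS-bla under PPARd control, stimulated by 300 nM L165041 (final) alongside test compound for 17 h at 37 C, then FRET fluorescence after 2 h substrate incubation.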

[19] = molecular target: Vitamin D3 receptor (Homo sapiens) (UniProt P11473); test: qHTS assay to identify small molecule antagonists of the vitamin D receptor (VDR) signaling pathway (AID 743223; active = well fitted inhibition curve with a large enough effect in the signal ratio in the repeat runs, not every such curve was filed as active; the % refers to the signal ratio; note: % is set by controls: 0 for no effect and ±100 for the full control effect)
Method in brief: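 Beta-lactamase reporter read-out: FRET substrate fluorescence after 2 h at room temperature, following 16 h exposure of VDR-bla cells to test compound plus 3 nM (final) 1alpha,25-dihydroxyvitamin D3 agonist at 37C.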

[20] = qHTS assay to identify small molecule antagonists of the retinoid-related orphan receptor gamma (ROR-gamma) signaling pathway - cell viability counter screen (AID 1159520; active = well fitted curve in the direction sought with a large enough effect in the repeat runs; an effect the other way counts as inactive or inconclusive)
Method in brief: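 Cytotoxicity was read from cellular ATP (CellTiter-Glo luminescence) after 16 hr at 37 C with 1 uM doxycycline induction. The inducer was added 2 hr after compound transfer to Tet-on ROR gamma CHO cells.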

Cc1coc2ccccc2c1=O
inactive: outcome [1] | outcome [2] | outcome [3] | outcome [4] | outcome [5] | outcome [6] | outcome [7] | outcome [8] | outcome [9] | outcome [10] | outcome [11] | Potency [12] | outcome [13] | outcome [14] | Potency [15] | Potency [16]

Cc1nc2ccc(CN(C)c3ccc(C(=O)N[C@@H](CCC(=O)O)C(=O)O)s3)cc2c(=O)[nH]1
inactive: outcome [1] | outcome [17] | outcome [18] | outcome [3] | outcome [4] | outcome [5] | outcome [6] | outcome [19] | outcome [7] | outcome [8] | outcome [9] | outcome [10] | outcome [11] | Potency [12] | outcome [13] | outcome [14] | Potency [15] | Potency [16]

CCCCCCC1CCC(=O)O1 (stereo unspecified)
inactive: outcome [1] | outcome [17] | outcome [18] | outcome [5] | outcome [6] | outcome [7] | outcome [9] | outcome [10] | outcome [11] | Potency [12] | outcome [13] | outcome [14] | Potency [15] | Potency [16]

Cc1cc(C)c(N=Nc2c(O)c(S(=O)(=O)O)cc3cc(S(=O)(=O)O)ccc23)cc1C
inactive: activation [1] 6.93% [at 5.95 µM] | activity change, negative = cytotoxicity [5] 0.502% [at 5.95 µM] | activation [6] 0.83% [at 6.01 µM] | activity change, negative = inhibition [19] -3.01% [at 6.95 µM] | activity change, negative = cytotoxicity [7] -8.28% [at 5.95 µM] | viability change, negative = cytotoxic [8] 8.22% [at 6.95 µM] | activity, negative = cytotoxic [9] -2.06% [at 6.95 µM] | activation [10] -3.13% [at 6.95 µM] | activity change, negative = cytotoxicity [11] 9.59% [at 6.95 µM] | activity change, negative = inhibition [12] -3.58% [at 8.39 µM] | viability change, negative = cytotoxic [13] -9.8% [at 6.97 µM] | activation [14] 6% [at 6.97 µM]

O=S(=O)(O)c1cccc(S(=O)(=O)O)c1
inactive: outcome [1] | outcome [3] | outcome [5] | outcome [19] | outcome [8] | outcome [9] | outcome [10] | outcome [11] | Potency [12] | outcome [13] | outcome [14] | Potency [15] | Potency [16]

CCC(C)(CCCC(C)C)OC(C)=O (stereo unspecified)
inactive: outcome [1] | outcome [17] | outcome [18] | outcome [2] | outcome [3] | outcome [4] | outcome [5] | outcome [6] | outcome [19] | outcome [7] | outcome [8] | outcome [9] | outcome [10] | outcome [20] | Potency [12] | outcome [13] | outcome [14] | Potency [15] | Potency [16]

Cc1ccc(-c2ccccc2C#N)cc1
inactive: outcome [1] | outcome [2] | outcome [3] | outcome [4] | outcome [5] | outcome [6] | outcome [19] | outcome [7] | outcome [8] | outcome [9] | outcome [10] | outcome [11] | Potency [12] | outcome [13] | outcome [14] | Potency [15] | Potency [16]

Cc1ncc([C@@H](CCCCCCc2ccc3c(n2)NCCC3)CC(=O)O)cn1
inactive: outcome [1] | outcome [3] | outcome [4] | outcome [5] | outcome [6] | outcome [7] | outcome [8] | outcome [9] | outcome [10] | outcome [11] | outcome [20] | Potency [12] | outcome [13] | outcome [14]

CCCCCCCCCCCCCCCCCCO
inactive: outcome [1] | outcome [17] | outcome [18] | outcome [5] | outcome [6] | outcome [19] | outcome [7] | outcome [8] | outcome [9] | outcome [10] | outcome [11] | Potency [12] | outcome [13] | outcome [14] | Potency [15] | Potency [16]

CN1CCN(c2cc3c(nn2)Oc2ccccc2N3C)CC1
inactive: outcome [1] | outcome [17] | outcome [18] | outcome [3] | outcome [5] | outcome [6] | outcome [19] | outcome [7] | outcome [9] | outcome [10] | outcome [11] | activity change, negative = inhibition [12] 55.1% [at 19 µM] | viability change, negative = cytotoxic [13] 4.25% [at 15.8 µM] | activation [14] 0.803% [at 15.8 µM] | activation [15] 10.7% [at 15.8 µM] | activity change, negative = cytotoxicity [16] 1.18% [at 15.8 µM]

CC(=O)NC(=O)c1ccccc1O
inactive: outcome [1] | outcome [17] | outcome [18] | outcome [3] | outcome [5] | outcome [7] | outcome [8] | outcome [9] | outcome [10] | outcome [11] | Potency [12] | outcome [13] | outcome [14] | Potency [16]

CNCC(O)c1ccc(O)c(O)c1 (stereo unspecified)
inactive: outcome [3] | outcome [5] | outcome [6] | outcome [19] | outcome [8] | outcome [9] | outcome [10] | outcome [11] | Potency [12] | outcome [13] | outcome [14] | Potency [15]

C=COCC1CCC(COC=C)CC1 (stereo unspecified)
inactive: outcome [3] | outcome [5] | outcome [6] | outcome [19] | outcome [7] | outcome [8] | outcome [9] | outcome [10] | outcome [11] | Potency [12] | outcome [13] | outcome [14] | Potency [15]

CCOC(=O)CCC(=O)OCC
inactive: outcome [1] | outcome [17] | outcome [18] | outcome [3] | outcome [5] | outcome [19] | outcome [7] | outcome [8] | outcome [9] | outcome [10] | outcome [11] | Potency [12] | outcome [13] | outcome [14] | Potency [15] | Potency [16]

CCCCOCCOC(=O)CCCCCCCCC(=O)OCCOCCCC
inactive: outcome [1] | outcome [18] | outcome [3] | outcome [5] | outcome [7] | outcome [8] | outcome [9] | outcome [10] | outcome [11] | outcome [20] | Potency [12] | outcome [13] | outcome [14]

Cc1ccc(C(=O)c2ccccc2)cc1
inactive: outcome [1] | outcome [17] | outcome [2] | outcome [3] | outcome [4] | outcome [5] | outcome [6] | outcome [19] | outcome [7] | outcome [8] | outcome [9] | outcome [10] | outcome [11] | Potency [12] | outcome [13] | outcome [14] | Potency [15] | Potency [16]
